Test results reported in publication PMC4336329 (PLoS ONE, 2015).
Screen size: about 310,000 compounds; about 14,000 (4.5%) showed an effect of 50% or more. The effect is printed as a negative number. The sample as a whole holds a higher share of strong results than the screen did.

Target: human ether-à-go-go-related gene (hERG) potassium channel (human, UniProt Q12809)
Experiment: primary screen, population patch clamp on CHO cells stably expressing hERG; higher = less effect of the substance
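Note: peak tail current of the secondary pulse compared with the same well before compound.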

Chain of human ether-à-go-go-related gene (hERG) potassium channel (Q12809 whole entry, looked up): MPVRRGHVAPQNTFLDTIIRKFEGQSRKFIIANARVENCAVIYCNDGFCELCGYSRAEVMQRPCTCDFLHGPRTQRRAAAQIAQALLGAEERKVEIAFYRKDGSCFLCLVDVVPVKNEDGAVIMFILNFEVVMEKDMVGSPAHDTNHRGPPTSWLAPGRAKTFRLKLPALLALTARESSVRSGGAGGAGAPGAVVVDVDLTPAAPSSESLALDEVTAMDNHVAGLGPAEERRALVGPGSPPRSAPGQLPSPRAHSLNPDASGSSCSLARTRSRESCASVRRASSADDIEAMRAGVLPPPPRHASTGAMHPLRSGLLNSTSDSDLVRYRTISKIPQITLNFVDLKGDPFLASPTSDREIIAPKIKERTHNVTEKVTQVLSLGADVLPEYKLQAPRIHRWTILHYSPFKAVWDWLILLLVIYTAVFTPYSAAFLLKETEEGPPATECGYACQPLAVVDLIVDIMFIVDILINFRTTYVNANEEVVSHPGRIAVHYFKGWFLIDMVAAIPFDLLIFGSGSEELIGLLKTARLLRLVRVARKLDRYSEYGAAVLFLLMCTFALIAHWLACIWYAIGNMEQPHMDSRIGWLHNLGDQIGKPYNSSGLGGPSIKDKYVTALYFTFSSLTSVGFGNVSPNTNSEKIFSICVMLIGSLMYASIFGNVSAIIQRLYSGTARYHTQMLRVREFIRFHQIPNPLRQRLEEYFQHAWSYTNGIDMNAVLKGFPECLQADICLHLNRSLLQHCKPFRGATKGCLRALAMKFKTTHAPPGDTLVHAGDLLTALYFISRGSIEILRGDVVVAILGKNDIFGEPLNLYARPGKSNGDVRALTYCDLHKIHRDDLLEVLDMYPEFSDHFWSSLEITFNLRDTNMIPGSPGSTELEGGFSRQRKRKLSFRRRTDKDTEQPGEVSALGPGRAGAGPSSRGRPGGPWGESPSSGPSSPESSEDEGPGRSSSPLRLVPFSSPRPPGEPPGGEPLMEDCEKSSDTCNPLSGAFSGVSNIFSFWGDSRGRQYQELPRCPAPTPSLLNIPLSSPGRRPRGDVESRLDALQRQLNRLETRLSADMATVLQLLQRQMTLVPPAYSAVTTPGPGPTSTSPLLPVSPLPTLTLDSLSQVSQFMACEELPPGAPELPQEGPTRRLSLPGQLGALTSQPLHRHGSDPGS

Point of comparison: `Cc1ccc(CNC(=O)c2cc3c(=O)n4ccccc4nc3n(CC3CCCO3)c2=N)cc1` (stereo not shown), “hERG current change (%, negative = inhibition) at 10uM” value -81.3%. Against it:
- S=c1[nH]nc(-c2ccccc2)n1/N=C/c1cccc(Br)c1 — higher, 21.4%
- CC(C(=O)N1CCOCC1)N1C(=O)c2cccc3cccc(c23)C1=O (stereo not shown) — higher, 16.6%
- COc1cc(OC)cc(-c2c(-c3cccs3)c3cc(-c4cnc(OC)nc4)ccc3n2C)c1 — higher, 1.57%
- O=S(=O)(/N=C(/NC(=S)Nc1ccccc1)c1ccccc1)c1ccc(Cl)cc1 — higher, 18.9%
- Cc1cc(C)c2nc(NNC(=O)c3cc(-c4cccs4)nc4ccccc34)sc2c1 — higher, 18.3%
- Cn1c(SCC(=O)N/N=C/c2ccco2)nc2ccccc21 — higher, -2.38%
- Cn1c(SCC(=O)N/N=C/C=C\c2ccco2)nc2ccccc21 — higher, -50.6%
- O=C(CSc1nc2ccccc2n1Cc1ccccc1)N/N=C/c1ccccc1C(=O)O — higher, -0.979%
- CCn1c(SCC(=O)N/N=C/C=C\c2ccco2)nc2ccccc21 — higher, -9.42%
- Cc1ccc(/C=N/NC(=O)CSc2nc3ccccc3n2Cc2ccccc2)o1 — higher, -33.9%
- O=C(CSc1nc2ccccc2n1Cc1ccccc1)N/N=C/c1ccco1 — higher, -60.7%
- Cc1ccc(/C=N/NC(=O)CSc2nc3ccccc3n2Cc2ccc(Cl)cc2)o1 — higher, -16.2%
- Cn1c(SCC(=O)N/N=C/C=C/c2ccco2)nc2ccccc21 — higher, -42.9%
- Cc1ccc(Cn2c(SCC(=O)N/N=C/c3ccc(C)o3)nc3ccccc32)cc1 — higher, -61.1%
- Cc1cc(NC(=O)CSc2ccccn2)no1 — higher, 11.3%
- CN(C(=O)c1ccno1)c1nnc(-c2cnccn2)s1 — higher, 6.99%
- CC(C)(C)NC(=S)N/N=C/c1cc(Br)c(O)c(Br)c1 — higher, 29.8%
- CCC12CN3CCN(CC(C3)C1O)C2 (stereo not shown) — higher, -6.76%
- CCOc1ccc2[nH]c3nc(SCC(=O)NC4CCCC4)nnc3c2c1 — higher, 14.1%
- O=C(NCc1ccccc1)c1ccc2nc(-c3ccco3)c(-c3ccco3)nc2c1 — higher, -10.7%
- CC1CCN(C(=O)CSc2nnc(-c3ccc(S(=O)(=O)N4CCOCC4)cc3)n2C)CC1 — higher, -4.38%
- Cc1cccc(C)c1Nc1c(-c2ccc(N3CCOCC3)cc2)nc2ncccn12 — higher, -19%
- Cc1ccc(-c2cc(-c3ccccc3)cc(-c3ccccc3)[n+]2-c2ccccc2)cc1.[O-][Cl+3]([O-])([O-])[O-] — lower, -82.1%
- Cc1ccc(-c2cc(-c3ccccc3)cc(-c3ccccc3)[n+]2-c2ccc(C(=O)O)cc2)cc1.[O-][Cl+3]([O-])([O-])[O-] — higher, 4.17%
- Brc1ccc(-[n+]2c(-c3ccccc3)cc(-c3ccccc3)cc2-c2ccccc2)cc1.[O-][Cl+3]([O-])([O-])[O-] — higher, -73.8%
- Brc1ccc(-c2ccccc2)cc1 — higher, 0.132%
- Cc1ccc(-c2cc(-c3ccc(C)cc3)[n+](-c3ccccc3)c(-c3ccc(C)cc3)c2)cc1.[O-][Cl+3]([O-])([O-])[O-] — higher, -80.2%
- Oc1ccc(-[n+]2c(-c3ccccc3)cc(-c3ccccc3)cc2-c2ccccc2)cc1.[O-][Cl+3]([O-])([O-])[O-] — higher, -71.3%
- Clc1ccc(OCCOCCOc2cccc3cccnc23)c(Br)c1 — higher, 0.0859%
- O=C(CCS(=O)(=O)c1ccc(Br)cc1)N1CCCCCC1 — higher, -25.3%
- CN1C(=O)c2ccc(NC(=O)c3c(F)c(F)c(F)c(F)c3F)cc2C1=O — higher, 18.3%
- CC(C)c1ccc(NC(=S)NN(c2ccccc2)c2ccccc2)cc1 — higher, 12.7%
- O=C(NCc1ccc2c(c1)OCO2)c1ccc2c(=O)n(C3CCCC3)c(=O)[nH]c2c1 — higher, 4.61%
- COc1ccc(C(=O)Nc2nc3ccc(OC)cc3s2)cc1 — higher, 12.6%
- Nc1ccc(-c2cnc[nH]2)cc1[N+](=O)[O-] — higher, -0.302%
- CCN(CCNCC(O)COCc1ccc(Cl)cc1)c1cccc(C)c1.O=C(O)C(=O)O (stereo not shown) — higher, -18.2%
- O=C(O)c1ccccc1NCCO — higher, 33.8%
- O=C(CSc1nnc(-c2ccncc2)s1)Nc1ccccc1 — higher, 3.19%
- O=C(O)c1ccc(-[n+]2c(-c3ccccc3)cc(-c3ccccc3)cc2-c2ccccc2)cc1.[O-][Cl+3]([O-])([O-])[O-] — higher, 14.8%
- [O-][Cl+3]([O-])([O-])[O-].c1ccc(-c2cc(-c3ccccc3)[n+](-c3ccccc3)c(-c3ccccc3)c2)cc1 — higher, -71.3%
- O=[N+]([O-])c1ccc(-[n+]2c(-c3ccccc3)cc(-c3ccccc3)cc2-c2ccccc2)cc1.[O-][Cl+3]([O-])([O-])[O-] — higher, 4.73%
- Cc1ccc2c(COC(=O)c3ccc(NC(=O)CC#N)cc3)cc(=O)oc2c1C — higher, 3.63%
- COc1ccc(NC(=O)CSc2c3c(nc4ccccc24)CCC3)c(OC)c1 — higher, -36.9%
- COc1ccc(OC)c(NC(=O)c2c3c(nc4ccccc24)CCC3)c1 — higher, -21.8%
- COc1ccccc1NC(=O)CSc1c2c(nc3ccccc13)CCC2 — higher, -26.3%
- COc1ccc(C)cc1Nc1c2c(nc3ccccc13)CCC2 — higher, -56.7%
- COc1ccc(OC)c(Nc2c3c(nc4ccccc24)CCC3)c1 — higher, -67.8%
- COc1ccc(NC(=O)CSc2c3c(nc4ccccc24)CCCC3)c(OC)c1 — higher, -47.5%
- COc1ccc(OC)c(NC(=O)COC(=O)c2c3c(nc4ccccc24)CCCC3)c1 — higher, 1.03%
- COc1ccc(C)cc1Nc1nc(N)c2ccccc2n1.Cl — higher, -12.8%
- COc1ccc(Nc2c3c(nc4ccccc24)CCC3)c(OC)c1 — higher, -64.7%
- COc1ccccc1Nc1c2c(nc3ccccc13)CCC2 — higher, -45.6%
- Nc1ccc2nc3c(c(Cl)c2c1)CCCC3 — higher, -22.7%
- COc1ccccc1Nc1c2c(nc3ccc(N)cc13)CCCC2 — higher, -72.4%
- O=C(NC1(C(=O)NC2CCCCC2)CCCCC1)c1ccccn1 — higher, 2.56%
- COc1ccc(CCNC(=O)C(=O)NCc2ccc(C)cc2)cc1OC — higher, -1.57%
- COc1ccccc1N1CCN(C(=O)c2cc(-c3cccs3)on2)CC1 — higher, -22.7%
- COc1cccc(CNC(=O)C2Cc3ccccc3CN2C(C)=O)c1 (stereo not shown) — higher, 2.81%
- C=CCc1cccc(/C=N/NC(=O)COc2ccc(-n3cnnn3)cc2)c1O — higher, 11.3%
- CCN1C(=O)N[C@@H](c2cccc(C(F)(F)F)c2)[C@@H](C(=O)OC)[C@H]1C — higher, -19%
- O=C(Cn1cccc1C(=O)c1ccccc1)NCc1ccc(Cl)cc1 — higher, 18.7%
- O=C(O)CC(NS(=O)(=O)c1cccc2nsnc12)c1ccc(F)cc1 (stereo not shown) — higher, -17.2%
- Cc1cc(F)ccc1S(=O)(=O)Nc1ccc(C(=O)N2CCCCCC2)cc1 — higher, -27.6%
- Cc1ccc2nc(SCC(=O)N/N=C/c3ccco3)cc(C)c2c1 — higher, 10.4%
- Cc1ccc2nc(N/N=C/c3ccco3)cc(C)c2c1 — higher, -64.3%
- Cc1cc(N/N=C/c2ccco2)c2ccccc2n1 — higher, 16.6%
- C[C@@H]1CC[C@H]2[C@@H](C)C(=O)O[C@@H]3O[C@@]4(C)CC[C@@H]1[C@]32OO4 — higher, 0.204%
- COc1ccc(OC)c(NC(=O)CSc2nnc(C3CCCCC3)n2N)c1 — higher, -17.4%
- CC(C)CC(NC(N)=O)C(=O)Nc1ccc(Oc2ccccc2)cc1 (stereo not shown) — higher, 10.1%
- O=C(/C(=N\Nc1ccc(Br)cc1)Sc1nnnn1-c1ccccc1)c1ccccc1 — higher, 13.8%
- Cc1ccc2c(c1)c1c3n2CCN(CC(N)=O)C3CCC1 (stereo not shown) — higher, 25.6%
- CCN1CCn2c3c(c4cc(Cl)ccc42)CCCC31.Cl (stereo not shown) — higher, -39.1%
- CCN(CC)CCN1CCn2c3c(c4cc(C)ccc42)CCCC31.Cl (stereo not shown) — higher, -76.3%
- Cc1ccc2c(c1)c1c3n2CCN(CC#N)C3CCC1 (stereo not shown) — higher, 2.24%
- CCN1CCn2c3c(c4cc(C)ccc42)CCCC31 (stereo not shown) — higher, -54.2%
- Cc1ccc2c(c1)c1c3n2CCN(CCC(=O)O)C3CCC1 (stereo not shown) — higher, -3.49%
- NC[C@H]1O[C@H](O[C@H]2[C@H](O)[C@@H](O[C@H]3O[C@H](CO)[C@@H](O)[C@H](N)[C@H]3O)[C@H](N)C[C@@H]2N)[C@H](N)C[C@@H]1O.O=S(=O)(O)O — higher, 4.47%
- CC(C)c1nnc(NC(=O)c2nc(S(=O)(=O)Cc3ccccc3F)ncc2Cl)s1 — higher, -5.79%
- c1ccc(CN=C2NN=C(c3cc4ccccc4o3)CS2)cc1 — higher, -16.3%
- CC(C)(C)N=C1NN=C(c2cc3ccccc3o2)CS1 — higher, -9.99%
- c1ccc2oc(C3=NNC(=NC4CC4)SC3)cc2c1 — higher, -58.5%
- COc1cccc(C(c2sc3ncnn3c2O)N2CC(C)OC(C)C2)c1 (stereo not shown) — higher, 0.441%
- O=C(NCc1ccc2c(c1)OCO2)c1ccc2c(c1)C(=O)N(CC1CCCO1)C2=O (stereo not shown) — higher, 2.28%
- O=C(NCc1ccccc1)c1ccc2c(=O)n(CC3CCCO3)c(=S)[nH]c2c1 (stereo not shown) — higher, -2.39%
- COc1ccc(CNC(=O)c2cc3c(=O)n4ccccc4nc3n(CC3CCCO3)c2=N)cc1 (stereo not shown) — higher, -72.5%
- N=c1c(C(=O)NCc2ccc3c(c2)OCO3)cc2c(=O)n3ccccc3nc2n1CC1CCCO1 (stereo not shown) — higher, -79.5%
- CCOC(=O)c1cc2c(=O)n3ccccc3nc2n(CC2CCCO2)c1=NC(C)=O (stereo not shown) — higher, -1.13%
- N=c1c(S(=O)(=O)c2ccc(F)cc2)cc2c(=O)n3ccccc3nc2n1CC1CCCO1 (stereo not shown) — higher, -40.8%
- N=c1c(C(=O)NCc2ccc(F)cc2)cc2c(=O)n3ccccc3nc2n1CC1CCCO1 (stereo not shown) — higher, -77.4%
- O=C(CSc1nc2ccccc2c(=O)n1CC1CCCO1)NCc1ccc2c(c1)OCO2 (stereo not shown) — higher, -30.2%
